Experimental data reported in PubChem BioAssay.
Calls of active or inactive are those of the source.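 Rule for the calls, unless noted: active = compounds lowering colon cancer cell viability after pretreatment blocking the GSK3B kinase; inactive = the rest.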

Legend:
[1] = stimulators of nuclear beta-catenin in C2C12, primary screen, imaging, WNT3A-conditioned medium, mouse C2C12, NPC library (AID 1117326; in the data active = nuclear beta-catenin stimulation mostly above about 4.2%, no sharp cut-off; inactive = mostly below about 10%; note: reference of the scale not given here); conditions: stronger effect = higher value
[2] = stimulators of insulin release from INS-1E, primary screen, cell-based, 5 mM glucose, NPC library (AID 1117329;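 active = compound raises insulin release from rat beta cells at 5 mM glucose, no numeric limit stated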; note: reference of the scale not given here); conditions: rat INS-1E insulin secretion, at 10 µM, stronger effect = higher value
[3] = growth inhibition of GSK3B-pretreated HCT116 cells – cell-based, CellTiter-Glo, 0.2 to 20 µM (AID 1117336); conditions: HCT116 viability after GSK3B inhibitor, at 20 µM, stronger effect = higher value
[4] = inhibition of endothelial tube formation, primary screen, imaging, VEGF stimulated, CD31 staining, tube area, NPC library (AID 1117340;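 active = compound that reduces growth-factor-driven endothelial tube area in a mixed cell culture, no cutoff stated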); conditions: VEGF-stimulated ADSC/ECFC co-culture, at 10 µM, stronger effect = higher value
[5] = glucagon-like peptide 1 release enhancers, primary assay, NCI-H716 cell line, NPC library (AID 1117341;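 active = compound raises GLP1 secretion from the human gut endocrine cells, with no numeric limit stated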; note: reference of the scale not given here); conditions: NCI-H716 cells, at 10 µM, stronger effect = higher value
[6] = HCT116 colon cancer cell growth inhibition, primary screen, CellTiter-Glo luminescence, NPC library (AID 1117342;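 active = compounds that lower survival of HCT116 colon cancer cells in the luminescence readout, no numeric limit stated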); conditions: at 20 µM (top of the series)
[7] = CellTiter-Glo luminescent readout of SW480 viability loss, NPC library primary (AID 1117343;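 active = compounds that lower viability of the colon cancer cells in the luminescence readout, with no numeric limit stated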); conditions: CellTiter-Glo luminescence; at 20 µM (top of the series)
[8] = decreased DLD-1 cellular survival, CellTiter-Glo luminescent readout, NPC compound collection, primary HTS (AID 1117346;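 active = compounds that lower survival of DLD-1 colon cancer cells in the luminescence readout, no cutoff given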); conditions: DLD-1 viability, CellTiter-Glo luminescence; at 20 µM (top of the series)

Row | Compound | nuclear beta-catenin stimulation ([1]; at 10 µM) | nuclear beta-catenin stimulation ([1]; stimulation, at 2 µM) [%] | insulin secretion stimulation [2] | viability decrease [3] | tube area decrease [4] | GLP1 secretion stimulation [5] | inhibition of viability [6] | viability decrease (inhibition) [7] | viability decrease (inhibition) [8]
1 | Cc1ccc2c(Br)cc(Br)c(O)c2n1 | 43% (active) | 5.5 | 2.4% (inactive) | 91% (active) | 106% (active) | -1.3% (inactive) | 79.2% (active) | 90.3% (active) | 93.3% (active)
2 | Cc1cccc(C)c1NC(=O)CN1CCCCCC1 | -2% (inactive) | 0.1 | 1.9% (inactive) | -6.6% (inactive) | -7.7% (inactive) | -1% (inactive) | -16.3% (inactive) | 23.3% (inactive) | -8.2% (inactive)
3 | COC(=O)c1cc(Cl)ccc1OC | -0.1% (inactive) | -1.6 | 1.5% (inactive) | 1.2% (inactive) | -13.8% (inactive) | 2.6% (inactive) | 8.2% (inactive) | -4.7% (inactive) | 0.3% (inactive)
4 | CCCCC(=O)OCC(=O)[C@H]1[C@H](C)C[C@H]2[C@@H]3C[C@H](F)C4=CC(=O)C=C[C@]4(C)[C@@]3(F)[C@@H](O)C[C@@]21C | -1.1% (inactive) | -1.4 | 13.7% (inactive) | -7.2% (inactive) | -11.7% (inactive) | 0.8% (inactive) | 17.1% (inactive) | -15.9% (inactive) | -9.9% (inactive)
5 | CCCCCCCCCCCCCCCC[n+]1ccccc1 | -2.9% (inactive) | 5.4 | 46% (active) | 56% (active) | 104% (active) | 72.8% (active) | 112% (active) | 112% (active) | 60.9% (active)
6 | CN1CCN(N)CC1 | 1.1% (inactive) | 0.7 | 1.5% (inactive) | -1.2% (inactive) | -7.3% (inactive) | 0.5% (inactive) | 0.1% (inactive) | -13.8% (inactive) | 10.2% (inactive)
7 | CC1(C)S[C@@H]2[C@H](NC(=O)C(c3ccccc3)S(=O)(=O)O)C(=O)N2[C@H]1C(=O)O (stereo partly specified) | 1.3% (inactive) | 1.4 | -0.05% (inactive) | 5.8% (inactive) | -2.3% (inactive) | 3.6% (inactive) | 1.3% (inactive) | -0.2% (inactive) | -1.8% (inactive)
8 | Nc1c(I)cc(I)c(C(=O)N(CCC(=O)O)c2ccccc2)c1I | 1.2% (inactive) | -0.2 | 1.9% (inactive) | -9.8% (inactive) | -5.2% (inactive) | -5.3% (inactive) | -9.4% (inactive) | 7.8% (active) | -9.8% (inactive)
9 | COc1ccccc1OCC1CNC(=O)O1 (stereo unspecified) | -2% (inactive) | 0.2 | 0.9% (inactive) | -16.8% (inactive) | -6.7% (inactive) | -1.6% (inactive) | 4.4% (inactive) | 15.3% (inactive) | -2.8% (inactive)
10 | c1ccc(-n2cnnn2)cc1 | 0.3% (inactive) | 0.9 | 1.9% (inactive) | -7.2% (inactive) | 23.2% (inactive) | -5% (inactive) | 1.7% (inactive) | 10.4% (inactive) | 1.4% (inactive)
11 | CCCC(=O)Nc1ccc(O)c(C(C)=O)c1 | 1.7% (inactive) | 0.4 | 3.1% (inactive) | -4.4% (inactive) | -7% (inactive) | -3.4% (inactive) | 2.9% (inactive) | -3.5% (inactive) | 2.6% (inactive)
12 | CCC(=C(CC)c1ccc(OP(=O)(O)O)cc1)c1ccc(OP(=O)(O)O)cc1 | -1.3% (inactive) | 1.7 | -1.8% (inactive) | -26.4% (inactive) | 3.7% (inactive) | -1.8% (inactive) | -0.4% (inactive) | -2.6% (inactive) | 10.2% (inactive)
13 | CC(C)=CCC/C(C)=C/CC/C(C)=C/CCC(=O)OC/C=C(\C)CCC=C(C)C | 0.5% (inactive) | 0.6 | 5.2% (inactive) | -4.2% (inactive) | -4.6% (inactive) | 3.3% (inactive) | 1.5% (inactive) | -3.7% (inactive) | 2% (inactive)
14 | C[C@@H](O)[C@H](N)C(=O)O | 0.7% (inactive) | 0.7 | -1.9% (inactive) | -7.25% (inactive) | -11.2% (inactive) | 1.6% (inactive) | -31.1% (inactive) | 13.3% (inactive) | 12.6% (inactive)
15 | CCCCC[C@H](O)C=C[C@H]1[C@H](O)CC(=O)[C@H]1CC=CCCCC(=O)O | 0.5% (inactive) | -0.7 | 1.7% (inactive) | -18.4% (inactive) | 28.7% (inactive) | 3.8% (inactive) | -14.5% (inactive) | 25.3% (inactive) | -48.6% (inactive)
16 | C=C1C(=C/C=C2\CCC[C@]3(C)[C@@H]([C@H](C)/C=C/[C@@H](O)C4CC4)CC[C@@H]23)C[C@@H](O)C[C@@H]1O | 2.6% (inactive) | 4.1 | 4.15% (inactive) | 103% (active) | 19.7% (inactive) | 3.9% (inactive) | 82% (active) | 111% (active) | 92.9% (active)
17 | CCCN(CCC)C(=O)C(CCC(=O)OCCCN1CCN(CCOC(=O)Cc2c(C)n(C(=O)c3ccc(Cl)cc3)c3ccc(OC)cc23)CC1)NC(=O)c1ccccc1 (stereo unspecified) | 51% (active) | -0.4 | 0.4% (inactive) | 113% (active) | 25.9% (inactive) | 3.5% (inactive) | 113% (active) | 120% (active) | 93.3% (active)
18 | O=C(O)c1ccc(OCCN2CCCCC2)cc1 | -1% (inactive) | -0.1 | -2.35% (inactive) | 2.1% (inactive) | 4.5% (inactive) | 4% (inactive) | -8.6% (inactive) | -5.5% (inactive) | 0.5% (inactive)
19 | CC(C(O)c1ccccc1)N(C)CCOC(c1ccccc1)c1ccccc1 (stereo unspecified) | 4.3% (inactive) | 2.3 | 2.45% (inactive) | 77.3% (active) | 14.1% (inactive) | 7.4% (inactive) | 86.9% (active) | 133% (active) | 81.5% (active)
20 | C[C@@H](O)[C@H]1C(=O)N2C(C(=O)O)=C(S[C@@H]3CN[C@H](CNS(N)(=O)=O)C3)[C@H](C)[C@H]12 | 2.9% (inactive) | 3 | -0.6% (inactive) | 14% (inactive) | -14% (inactive) | 0.3% (inactive) | 25.7% (inactive) | 3.1% (inactive) | -20.9% (inactive)
21 | NCCCC[C@H](N)C(=O)O | 1.6% (inactive) | 2 | -2.1% (inactive) | 1.2% (inactive) | -14.1% (inactive) | -3.9% (inactive) | -2.6% (inactive) | 12.8% (inactive) | -0.6% (inactive)
22 | CCCSS/C(CCO)=C(\C)N(C=O)Cc1cnc(C)nc1N | -1.4% (inactive) | -0.7 | 10.2% (inactive) | 33.3% (inactive) | 55.3% (active) | -4.8% (inactive) | 19.1% (inactive) | 45.4% (inactive) | 65.6% (active)
23 | Nc1ncnc2c1ncn2Cc1c(F)cccc1Cl | -0.7% (inactive) | -2.1 | 4.3% (inactive) | -7.4% (inactive) | -5% (inactive) | 1.9% (inactive) | 9.7% (inactive) | -2.4% (inactive) | -2% (inactive)
24 | Cc1oc(=O)oc1COC(=O)[C@@H]1N2C(=O)[C@@H](NC(=O)[C@H](N)c3ccccc3)[C@H]2SC1(C)C | 0.5% (inactive) | 1.3 | -1% (inactive) | -11.1% (inactive) | -10.3% (inactive) | -1.9% (inactive) | -15.2% (inactive) | 25.1% (inactive) | -14.8% (inactive)
25 | CCCCCCn1c(=O)c2c(ncn2C)n(C)c1=O | -0.5% (inactive) | -2 | 1.5% (inactive) | 1.6% (inactive) | 10.5% (inactive) | 1.6% (inactive) | 6.2% (inactive) | 15% (inactive) | -3.4% (inactive)
26 | CCOC(CN1CCN(CC(C)C(=O)c2ccccc2)CC1)c1ccccc1 (stereo unspecified) | 2.2% (inactive) | -0.1 | 5% (inactive) | -4.9% (inactive) | 14% (inactive) | -1.8% (inactive) | 21.2% (inactive) | 0.6% (inactive) | -4.9% (inactive)
27 | CN[C@@H]1[C@H](O)[C@H](O[C@@H]2[C@H](O)[C@@H](O[C@H]3O[C@H]([C@@H](C)NC)CC[C@H]3N)[C@@H](N)C[C@H]2N)OC[C@]1(C)O | -0.1% (inactive) | -0.4 | 1.1% (inactive) | 7.9% (inactive) | 0.9% (inactive) | 2.8% (inactive) | 6.73% (inactive) | 29.9% (inactive) | -5.6% (inactive)
28 | O=C1CC2(CCCC2)CC(=O)N1 | -0.8% (inactive) | -1.2 | 0.4% (inactive) | -4% (inactive) | -10.3% (inactive) | -1.6% (inactive) | 7.1% (inactive) | 2.5% (inactive) | -2.4% (inactive)
29 | CCCCOCCOC(=O)c1cccnc1 | 1.3% (inactive) | -0.3 | 2.6% (inactive) | -29.5% (inactive) | 1.8% (inactive) | 2.3% (inactive) | -11.9% (inactive) | 18.6% (inactive) | -20.5% (inactive)
